Z-score and composite z-score data for 4 compounds are collected here from PubChem BioAssay.

Active and inactive are the calls of the source.

Test [1] is described as follows: optical density shifts of acrAB sulA E. coli – strain DRC41, OD650, 48 h, E. coli filamentation inducer project, primary screen (AID 1152).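 Also: E. coli MC1000 strain DRC41 lacking acrAB efflux pump and sulA.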 Particulars: higher = more signal, called active from +8 up or from −8 down.
Test [2] is described as follows: probe aLefty1 binding on compound microarray – biochemical, small-molecule microarray, 635/667 nm fluorescence, primary screen (AID 1153).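 Also: score merges spot fluorescence with signal-to-noise ratio from the scanned slide images.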 Particulars: higher = more signal.
Test [3] can be described thus: plasmodial surface anion channel blockers, osmotic lysis – cell-based, P. falciparum Indochina, OD700, 1 h, primary screen (AID 1154). Conditions: P. falciparum Indochina infected RBC osmotic lysis, higher = more signal, called active from +8 up or from −8 down.
Test [4] in a line: plasmodial surface anion channel blockers, osmotic lysis – cell-based, P. falciparum Indochina, OD700, 2 h, primary screen (AID 1155).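 Also: lysis reports solute entry through the parasite surface anion channel PSAC.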 Conditions: P. falciparum Indochina infected erythrocytes, higher = more signal, called active from +8 up or from −8 down.
Test [5] can be described thus: changes in parasitized red cell lysis, either direction – P. falciparum Indochina, OD700, 3 h, PSAC antagonist project, primary screen (AID 1156). Particulars: P. falciparum-infected erythrocytes, osmotic lysis, higher = more signal, called active from +8 up or from −8 down.
A short description of test [6]: plasmodial surface anion channel blockers, osmotic lysis – cell-based, P. falciparum Indochina, OD700, 18 h, primary screen (AID 1157). Particulars: P. falciparum Indochina infected erythrocytes, osmotic lysis OD700, 18 h; higher = more signal, called active from +8 up or from −8 down.
The nature of test [7]: S6 kinase pathway phospho-S6 level changes – cell-based, A549, cytoblot, luminescence, serum-stimulated, primary screen (AID 1158).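 Also: serum-stimulated A549 lung adenocarcinoma cells; signal is phosphorylated S6 detected by cytoblot immunostaining with HRP secondary.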 Conditions: 5 h, higher = more signal.
Test [8] has as its target NADPH oxidase 2 (Homo sapiens) (UniProt P04839). The test is described as follows: compounds shifting NOX2 Amplex Red fluorescence – cell-based, HEK293-NOX2, PMA-stimulated, NOX inhibitor project, primary screen (AID 1159). Also: test concentration not given here. Conditions: 45 min, higher = more signal, called active from +8 up or from −8 down.
Test [9] concerns the target NADPH oxidase 4 (Homo sapiens) (UniProt Q9NPH5). The test is described as follows: compounds shifting NOX4 Amplex Red fluorescence – cell-based, HEK293-NOX4, tetracycline-induced, NOX inhibitor project, primary screen (AID 1160). Conditions: HEK293-NOX4, Amplex Red H2O2 fluorescence, 45 min; higher = more signal, called active from +8 up or from −8 down.
The target of test [10] is NADPH oxidase 5 (Homo sapiens) (UniProt Q96PH1). Put plainly: compounds shifting NOX5 Amplex Red fluorescence – cell-based, HEK293-NOX5, NOX inhibitor project, primary screen (AID 1161). Particulars: HEK293-NOX5, ionomycin, 45 min, higher = more signal.
Test [11] can be described thus: compound effects on lung adenocarcinoma cell viability – A549, calcein-AM fluorescence, 48 h, basal, profiling panel (AID 1162). Also: test concentration not given here. Particulars: higher = more signal.
The nature of test [12]: compound effects on differentiated 3T3-L1 adipocyte viability – cell-based, 3T3-L1 adipocytes, calcein-AM fluorescence, 48 h, basal, profiling panel (AID 1163). Also: test concentration not given here. Conditions: 3T3-L1 adipocytes viability, higher = more signal.
Test [13] in a line: compound effects on hepatocellular carcinoma cell viability – HepG2, calcein-AM fluorescence, 48 h, basal, profiling panel (AID 1164). Also: test concentration not given here. Particulars: higher = more signal.
Test [14] is described as follows: compound effects on multiple myeloma cell viability – MM1S, calcein-AM fluorescence, 48 h, basal, profiling panel (AID 1165). Also: test concentration not given here. Conditions: higher = more signal.
Test [15] is described as follows: calcein-AM signal in unstimulated myeloma cells – cell-based, calcein-AM fluorescence, 48 h, PK04 Diversity Set, profiling panel (AID 1166).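 Also: cells grown under basal conditions without added stimulus; test concentration not given here.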 Conditions: RPMI8226 myeloma viability, higher = more signal.
Test [16] in a line: JC-1 mitochondrial signal, unstimulated HepG2 cells – cell-based, JC-1 fluorescence, 24 h, 100 nL compound, profiling panel (AID 1167). Also: test concentration not given here. Particulars: HepG2 mitochondrial potential, higher = more signal.
A short description of test [17]: JC-1 mitochondrial signal, unstimulated adipocytes – cell-based, JC-1 fluorescence, 3T3-L1 adipocytes, 24 h, 100 nL compound, profiling panel (AID 1168). Also: test concentration not given here. Particulars: JC-1 mitochondrial fluorescence, higher = more signal, called active from +8 up or from −8 down.
Test [18] in a line: JC-1 mitochondrial signal, unstimulated myeloma cells – cell-based, JC-1 fluorescence, RPMI8226, 24 h, 100 nL compound, profiling panel (AID 1169). Also: test concentration not given here. Particulars: JC-1 mitochondrial potential fluorescence, higher = more signal.
Test [19] in a line: JC-1 mitochondrial signal, unstimulated MM1S myeloma – cell-based, JC-1 fluorescence, 24 h, 100 nL compound, profiling panel (AID 1170). Also: test concentration not given here. Conditions: MM1S mitochondrial potential, higher = more signal.
Test [20] is described as follows: resazurin metabolic signal in A549 cells – cell-based, resazurin fluorescence, 24 h, PK04 Diversity Set, profiling panel (AID 1171). Also: test concentration not given here. Particulars: A549 viability, higher = more signal, called active from +8 up or from −8 down. In general terms: The colour change of resazurin is a common sign of viable cells or microbes.

NADPH oxidase 4 (Homo sapiens), sequence (Q9NPH5 whole entry, looked up): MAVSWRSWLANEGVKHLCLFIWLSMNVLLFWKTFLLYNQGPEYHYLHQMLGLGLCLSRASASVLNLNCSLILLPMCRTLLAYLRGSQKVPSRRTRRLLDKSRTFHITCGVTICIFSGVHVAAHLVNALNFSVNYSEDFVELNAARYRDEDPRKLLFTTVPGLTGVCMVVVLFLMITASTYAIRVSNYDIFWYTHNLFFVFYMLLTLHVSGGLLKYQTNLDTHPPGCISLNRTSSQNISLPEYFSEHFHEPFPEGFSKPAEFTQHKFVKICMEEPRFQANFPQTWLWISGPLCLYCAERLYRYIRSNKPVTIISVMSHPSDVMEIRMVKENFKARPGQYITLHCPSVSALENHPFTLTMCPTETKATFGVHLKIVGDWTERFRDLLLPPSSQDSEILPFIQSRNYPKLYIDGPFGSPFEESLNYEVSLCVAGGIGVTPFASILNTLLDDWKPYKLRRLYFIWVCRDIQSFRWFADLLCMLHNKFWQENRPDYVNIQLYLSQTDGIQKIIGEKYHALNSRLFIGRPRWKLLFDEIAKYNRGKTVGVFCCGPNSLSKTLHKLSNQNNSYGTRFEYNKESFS
NADPH oxidase 5 (Homo sapiens), sequence (Q96PH1 whole entry, looked up): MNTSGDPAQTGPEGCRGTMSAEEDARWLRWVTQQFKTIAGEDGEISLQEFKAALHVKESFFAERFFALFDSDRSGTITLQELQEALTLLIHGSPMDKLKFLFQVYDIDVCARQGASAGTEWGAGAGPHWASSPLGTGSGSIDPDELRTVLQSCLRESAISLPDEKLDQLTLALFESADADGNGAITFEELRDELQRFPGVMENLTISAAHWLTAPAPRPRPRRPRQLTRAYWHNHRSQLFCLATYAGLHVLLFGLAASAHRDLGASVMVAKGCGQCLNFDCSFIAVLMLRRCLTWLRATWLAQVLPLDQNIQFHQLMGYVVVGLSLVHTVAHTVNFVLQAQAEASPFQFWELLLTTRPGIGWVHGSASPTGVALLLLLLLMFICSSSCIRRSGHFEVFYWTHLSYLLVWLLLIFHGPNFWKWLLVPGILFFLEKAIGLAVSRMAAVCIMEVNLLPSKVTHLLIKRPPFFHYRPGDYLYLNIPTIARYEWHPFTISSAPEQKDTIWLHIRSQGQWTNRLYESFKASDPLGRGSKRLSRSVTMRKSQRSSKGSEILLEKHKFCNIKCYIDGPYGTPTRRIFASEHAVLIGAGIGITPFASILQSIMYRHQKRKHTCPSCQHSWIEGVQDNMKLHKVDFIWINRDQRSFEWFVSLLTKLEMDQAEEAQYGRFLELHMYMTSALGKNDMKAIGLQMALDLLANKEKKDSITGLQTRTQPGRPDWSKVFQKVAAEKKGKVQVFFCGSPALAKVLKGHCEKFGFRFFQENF
NADPH oxidase 2 (Homo sapiens), sequence (P04839 whole entry, looked up): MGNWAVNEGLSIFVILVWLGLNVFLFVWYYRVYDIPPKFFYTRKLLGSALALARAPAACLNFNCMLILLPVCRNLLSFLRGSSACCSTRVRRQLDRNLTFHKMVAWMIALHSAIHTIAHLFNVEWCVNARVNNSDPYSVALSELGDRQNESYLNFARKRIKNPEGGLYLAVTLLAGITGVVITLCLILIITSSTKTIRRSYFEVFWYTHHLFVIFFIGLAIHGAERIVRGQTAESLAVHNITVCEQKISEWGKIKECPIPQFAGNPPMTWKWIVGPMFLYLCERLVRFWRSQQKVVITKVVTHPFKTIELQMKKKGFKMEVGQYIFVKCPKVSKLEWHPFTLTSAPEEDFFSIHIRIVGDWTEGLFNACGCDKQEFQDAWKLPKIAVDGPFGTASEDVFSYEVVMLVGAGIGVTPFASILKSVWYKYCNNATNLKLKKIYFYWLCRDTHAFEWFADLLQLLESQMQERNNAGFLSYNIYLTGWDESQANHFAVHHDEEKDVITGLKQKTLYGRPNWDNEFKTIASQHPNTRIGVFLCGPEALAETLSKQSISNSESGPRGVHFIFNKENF

Consider `COCCOC(=O)N1C(=O)[C@@]2(c3cc(C#CCCO)ccc31)[C@H](C(=O)N1CCCCCCC1)[C@H]1C(=O)O[C@H](c3ccccc3)[C@H](c3ccccc3)N1[C@@H]2c1ccc(O)cc1`, for which the z-score in [1] was 3.86 (inactive); in test [3] it was 1.06 (inactive); in test [4] it was -0.755 (inactive); in test [5], -0.0793 (inactive); in [6] it was -1.32 (inactive); in test [7], 5.3. The z-score is 1.7 (inactive) in [8]; 0.807 (inactive) in [9]; 1.67 in [10]; 1.53 in [11]; 0.843 in test [12]; 1.87 in [13]. Further, the z-score in test [14] is 0.555; in test [15], -0.479; in [16], 0.538; in test [17] it was 2.37 (inactive); in [18] it was -1.04; in test [19] it was 0.0272. The z-score in test [20] is 0.641 (inactive). The same compound came in with a composite z-score in test [2] of 1.6.
Turning to `COc1cccc([C@H]2N[C@H](C(=O)O)CC[C@@H]2C)c1`, the z-score in [1] is 0.669 (inactive); in [3], 1.09 (inactive); in test [4], 0.0208 (inactive); in [5], 0.269 (inactive); in test [6], -1.06 (inactive); in [7], 3.05. Also, the z-score was 0.0263 (inactive) in [8]; -0.557 (inactive) in test [9]; 0.125 in test [10]; 0.0912 in test [11]; 2.03 in test [12]; -0.175 in test [13]. Besides, the z-score in [14] was 0.543; in test [15] it was -1.36; in test [16], 1.16; in [17] it was 0.75 (inactive); in test [18] it was -0.358; in [19], 0.632. Further, the z-score in [20] was -0.336 (inactive). For the same compound, the composite z-score in test [2] is -0.23.
In the case of `CN1C2C=C(c3ccc(CO)cc3)C(C3C(=O)N(C(N)=O)C(=O)C32)C1c1cccs1` (stereo not given), the z-score in test [1] was 1.37 (inactive); in test [3], 2.26 (inactive); in [4], -1.44 (inactive); in test [5] it was -0.71 (inactive); in test [6], -1.37 (inactive); in test [7], -0.402. Further, the z-score in [8] was 1.57 (inactive); in test [9], -0.124 (inactive); in test [10], -0.0981; in [11] it was 0.555; in [12] it was 1.64; in test [13], -0.542. The z-score in test [14] is 0.31; in [15] it was 1.07; in test [16] it was 0.171; in test [17] it was 0.497 (inactive); in [18] it was -0.21; in [19], 0.491. Also, in test [20], the z-score was 0.567 (inactive). In addition, the composite z-score in [2] is -0.0893.
Consider `CN(C)CCCC[C@@H]1NC(=O)[C@@H]2C[C@H](C(=O)NCCCCCNC(=O)CS)[C@H](c3ccc(O)cc3)N2C1=O`, for which the z-score in test [1] was 1.04 (inactive); in test [3] it was 1.06 (inactive); in test [4] it was -1.21 (inactive); in test [5], -3.46 (inactive); in test [6], -2.25 (inactive); in test [7], 0.209. For the same compound, the z-score in test [8] is 0.109 (inactive); in test [9], 0.501 (inactive); in test [10], 0.398; in test [11] it was 0.748; in test [12] it was 0.387; in test [13], -1.02. The z-score in test [14] was -0.0855; in [15], 0.262; in test [16], 1.61; in test [17] it was 0.642 (inactive); in test [18], -0.238; in test [19], 0.422. The z-score in test [20] is -0.207 (inactive). This compound also displayed a composite z-score in [2] of -0.227.
